Our source for the growth values is PubChem BioAssay (NCI).

About 83,000 compounds went through this panel and 20% of them were active in at least one assay; those are over-represented in the sample as a whole.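 Testing used 96-well plates and a 48-hour single-concentration exposure. Example: -40 means 40% of the starting cells died.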 Unmarked numbers belong to inactive results. Activity calls are given as the source filed them. How the source made its calls: active means growth percent below 10; inactive means the rest.

Among the test systems are SK-MEL-2 melanoma; EKVX NSCLC; SN12C renal; UO-31 renal; TK-10 renal; ACHN renal; CAKI-1 renal; A498 renal; CCRF-CEM leukemia; SR leukemia; RPMI-8226 leukemia; OVCAR-8 ovarian; OVCAR-5 ovarian; OVCAR-4 ovarian; SK-OV-3 ovarian; IGROV1 ovarian; OVCAR-3 ovarian; HS 578T breast; NCI/ADR-RES ovarian; MOLT-4 leukemia.
Assay in all cases: NCI-60 one-dose screen, 48 h (100 = growth as untreated, 0 = no growth, -100 = all killed)
Details in all cases: 10 µM unless noted

Consider `O=c1cc(-c2ccccc2)[nH]c2ncc(-c3ccc(F)cc3)n12`, for which the growth is 74.2% with SK-MEL-2 melanoma; 87.8% in the test with EKVX NSCLC; 88.5% with SN12C renal; 69.2% in the test on UO-31 renal; 105% in the test with TK-10 renal; 88.3% with ACHN renal. For the same molecule, the growth in the test on CAKI-1 renal is 48.1%; with A498 renal it was 59%; in the test on CCRF-CEM leukemia, 56.3%; with SR leukemia it was 16.1%; in the test with RPMI-8226 leukemia, 74.5%; with OVCAR-8 ovarian, 89.4%. The growth in the test on OVCAR-5 ovarian is 94.5%; in the test on OVCAR-4 ovarian, 93.9%; in the test with SK-OV-3 ovarian, 82.1%; in the test with IGROV1 ovarian, 67%; with OVCAR-3 ovarian, 54%; with HS 578T breast, 68%. The growth with NCI/ADR-RES ovarian is 45.3%.

Regarding `CCc1ccc(CCC(=O)Nc2ncc(Cc3ccccc3)s2)o1`, the growth was 44.4% with SK-MEL-2 melanoma; 36.1% with EKVX NSCLC; 42.3% with SN12C renal; 40.3% in the test with UO-31 renal; 63.1% with TK-10 renal; 44.4% in the test on ACHN renal. The growth was 33.3% with CAKI-1 renal; 22.9% in the test on A498 renal; 19% in the test with CCRF-CEM leukemia; 22.2% in the test with MOLT-4 leukemia; 29.4% in the test with RPMI-8226 leukemia; 28.4% with OVCAR-8 ovarian. Also, the growth with OVCAR-5 ovarian was 38.9%; in the test on OVCAR-4 ovarian, 61.5%; in the test on SK-OV-3 ovarian it was 34.4%; in the test with IGROV1 ovarian, 35.6%; in the test with HS 578T breast, 9.99% (active); with NCI/ADR-RES ovarian, 12.7%.

Regarding `C=C1C(=O)O[C@H]2[C@H]1CC/C(COC(=O)NCc1ccc(Cn3c(=O)sn(-c4ccc(C#N)cc4)c3=O)cc1)=C\CC[C@@]1(C)O[C@@H]21`, the growth was 84.8% in the test on SK-MEL-2 melanoma; 92.2% in the test with EKVX NSCLC; 50.3% in the test with SN12C renal; 75.9% in the test on UO-31 renal; 48.9% with TK-10 renal; 79.5% in the test on ACHN renal. Moreover, the growth is 58.4% with CAKI-1 renal; 120% in the test with A498 renal; 3.9% (active) with CCRF-CEM leukemia; 55% with SR leukemia; 6.41% (active) in the test with RPMI-8226 leukemia; 74.1% in the test with OVCAR-8 ovarian. The growth is 86% with OVCAR-5 ovarian; 46.5% with OVCAR-4 ovarian; 93.1% in the test with SK-OV-3 ovarian; 57.8% with IGROV1 ovarian; -39.5% (active) with OVCAR-3 ovarian; 99.4% in the test on HS 578T breast. The growth with NCI/ADR-RES ovarian was 103%.

For `N#Cc1nc(-c2ccccc2)oc1S(=O)(=O)N1CCN(c2ccc(F)cc2)CC1`, the growth is 95.2% in the test with SK-MEL-2 melanoma; 118% in the test on EKVX NSCLC; 79.4% in the test on SN12C renal; 80.3% with UO-31 renal; 44.1% with TK-10 renal; 53.8% with ACHN renal. Besides, the growth in the test on CAKI-1 renal is 62.2%; in the test on A498 renal, 110%; in the test with CCRF-CEM leukemia, -31% (active); in the test on SR leukemia it was -20.3% (active); with RPMI-8226 leukemia, 36%; with OVCAR-8 ovarian it was 63.1%. The growth is 102% in the test on OVCAR-5 ovarian; 107% in the test on OVCAR-4 ovarian; 109% in the test with SK-OV-3 ovarian; 45.6% with IGROV1 ovarian; 51.9% in the test on OVCAR-3 ovarian; 103% with HS 578T breast. In the test with NCI/ADR-RES ovarian, the growth is 96.4%.

Take `O=C(NC1CC(F)C1)c1cc2cccnc2n1-c1ccc(Cl)c(Cl)c1` (stereo not drawn): the growth with SK-MEL-2 melanoma is 105%; in the test on EKVX NSCLC it was 98.5%; in the test with SN12C renal, 96.4%; in the test on UO-31 renal it was 69.7%; with TK-10 renal, 90.2%; in the test on ACHN renal, 95.5%. The growth in the test with CAKI-1 renal is 84.4%; in the test on A498 renal it was 99%; in the test with CCRF-CEM leukemia, 99.7%; in the test with SR leukemia it was 104%; in the test on RPMI-8226 leukemia, 95.6%; with OVCAR-8 ovarian it was 95.4%. The growth in the test on OVCAR-5 ovarian was 94.8%; in the test on OVCAR-4 ovarian it was 95.4%; in the test with SK-OV-3 ovarian, 104%; with IGROV1 ovarian, 86.7%; in the test with OVCAR-3 ovarian it was 102%; with HS 578T breast it was 99.2%. For the same molecule, the growth in the test on NCI/ADR-RES ovarian is 90.1%.

As for `C=C1C(=O)O[C@H]2[C@H]1CC/C(Cn1cc(CCC)nn1)=C\CC[C@@]1(C)O[C@@H]21`, the growth in the test with SK-MEL-2 melanoma is 44.7%; in the test with EKVX NSCLC, 77.4%; in the test on SN12C renal, 23.1%; with UO-31 renal, 0.946% (active); in the test on TK-10 renal it was -15.9% (active); in the test on ACHN renal, -0.504% (active). Further, the growth is 5.35% (active) in the test on CAKI-1 renal; 39% with A498 renal; -27.4% (active) with CCRF-CEM leukemia; 0.0381% (active) in the test with SR leukemia; 26.9% in the test with RPMI-8226 leukemia; 23.7% in the test on OVCAR-8 ovarian. Moreover, the growth with OVCAR-5 ovarian is 68.2%; in the test on OVCAR-4 ovarian, 40.3%; in the test on SK-OV-3 ovarian, 111%; with IGROV1 ovarian it was 41%; in the test on OVCAR-3 ovarian, 1.06% (active); in the test on HS 578T breast, 69.1%. Further, the growth with NCI/ADR-RES ovarian is 73.1%.
